The text below walks through data of PubChem BioAssay (Tox21).

Assay [1] can be described thus: qHTS assay to identify aromatase inhibitors - cell viability counter screen (AID 743084).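 Note: cells stimulated with testosterone during compound exposure; nearly all actives have a fitted effect of over 55% in size.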 Note: potency is the fitted concentration of half-maximal effect.
In assay [2] the target is Aryl hydrocarbon receptor (Homo sapiens) (UniProt P35869). Kind of assay: qHTS assay to identify small molecule that activate the aryl hydrocarbon receptor (AhR) signaling pathway (AID 743085).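 For activation: HG2L7.5c1 human HepG2 liver cells with stably integrated DRE-driven firefly reporter; series mostly up to about 70 µM.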 Note: nearly all actives have a fitted effect of over 15% in size. Note: potency is the fitted concentration of half-maximal effect. A digest of the protocol:
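Reporter assay in engineered HepG2 line HG2L7.5c1, whose plasmid carries twenty dioxin responsive elements upstream of firefly luciferase. Treatment lasted 24 h at 37C; ONE-Glo luminescence gauged induction.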

The nature of assay [3]: qHTS assay to identify small molecule that activate the aryl hydrocarbon receptor (AhR) signaling pathway - cell viability counter screen (AID 743086). Note: nearly all actives have a fitted effect of over 45% in size. Note: potency is the fitted concentration of half-maximal effect. The method in brief: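 HepG2-AhR-luc (HG2L7.5c1) cells, 4000/well, were preincubated 5 h at 37C, exposed to compound in qHTS format for 24 hr at 37C, then given CellTiter-Fluor for 30 min; viability was read as fluorescence in the reporter wells.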

A short description of assay [4]: qHTS assay to identify small molecule antagonists of the peroxisome proliferator-activated receptor gamma (PPARg) signaling pathway - cell viability counter screen (AID 743194). Note: nearly all actives have a fitted effect of over 55% in size. A digest of the protocol:
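PPARg-UAS-bla HEK293H cells were plated, rested 5 h at 37 C, then treated with compounds plus rosiglitazone (50 nM final) for 17 h at 37 C; viability was then read by CellTiter-Glo luminescence after 30 min at room temperature.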

Assay [5] in a line: qHTS assay for small molecule agonists of the antioxidant response element (ARE) signaling pathway (AID 743202; active = well fitted activation curve with a large enough effect in the signal ratio in the repeat runs, not every such curve was filed as active; the % refers to the signal ratio; note: potency is the fitted concentration of half-maximal effect). A digest of the protocol: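 Compounds delivered in DMSO to ARE-bla HepG2 cells (2,000 cells/well, pre-incubated 5 h) and left 16 h at 37 C. LiveBLAzer B/G FRET substrate then added for 2 h at RT before fluorescence reading.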
The nature of assay [6]: qHTS assay for small molecule agonists of the antioxidant response element (ARE) signaling pathway - cell viability counter screen (AID 743203; calls by dose curve; note: nearly all actives have a fitted effect of over 55% in size). A digest of the protocol:
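Compounds in DMSO were pinned onto ARE-bla HepG2 cells plated 5 hrs earlier at 2,000 cells/well. Sixteen hours later at 37C/5% CO2, CellTiter-Glo was added and luminescence measured after 30 min at room temperature.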

Assay [7] in a line: qHTS assay for small molecule activators of the heat shock response signaling pathway - cell viability counter screen (AID 743209). Note: nearly all actives have a fitted effect of over 50% in size. Note: potency is the fitted concentration of half-maximal effect. A digest of the protocol: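 Counter screen for cytotoxicity in HeLa HSE-bla reporter cells. Treatment was 5 h at 37 C; viability was detected by luminescent ATP assay (CellTiter-Glo) in the same wells as the beta-lactamase read.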
Assay [8] in a line: qHTS assay to identify small molecule agonists of the peroxisome proliferator-activated receptor delta (PPARd) signaling pathway - cell viability counter screen (AID 743211). Note: nearly all actives have a fitted effect of over 55% in size. Note: potency is the fitted concentration of half-maximal effect. A digest of the protocol: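 Multiplexed format: after the 2 h room-temperature LiveBLAzer B/G FRET step, CellTiter-Glo was added to the same wells. Luminescence after 30 min gave cell viability; compound exposure was 17 h at 37C.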

Assay [9] in a line: qHTS assay to identify small molecule antagonists of the peroxisome proliferator-activated receptor delta (PPARd) signaling pathway - cell viability counter screen (AID 743213). Note: nearly all actives have a fitted effect of over 50% in size. A digest of the protocol:
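PPARd-bla HEK293H cells (3000/well) got compound plus 300 nM L165041 agonist for 17 h at 37 C. Viability in the same wells came from CellTiter-Glo luminescence after 30 min at room temperature.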

A short description of assay [10]: qHTS assay to identify small molecule antagonists of the farnesoid-X-receptor (FXR) signaling pathway - cell viability counter screen (AID 743221; active = well fitted cell-killing curve with a large enough effect in the repeat runs, not every such curve was filed as active; note: nearly all actives have a fitted effect of over 50% in size). The method in brief: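 CellTiter-Glo, 30 min RT, luminescence; same wells as the LiveBLAzer FRET read. Cells: FXR-UAS-bla HEK 293T. Treatment: compound with chenodeoxycholic acid 50 uM final, 16 h at 37 C.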
For assay [11], the target named is Vitamin D3 receptor (Homo sapiens) (UniProt P11473). Kind of assay: qHTS assay to identify small molecule agonists of the vitamin D receptor (VDR) signaling pathway (AID 743222; calls by dose curve). The method in brief: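 VDR-bla cells were seeded, left 4 h, treated with compounds in DMSO for 16 h, incubated 2 h at RT with B/G FRET substrate, and read for fluorescence.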
Assay [12] shares this target. Put plainly: qHTS assay to identify small molecule antagonists of the vitamin D receptor (VDR) signaling pathway (AID 743223; active = well fitted inhibition curve with a large enough effect in the signal ratio in the repeat runs, not every such curve was filed as active; the % refers to the signal ratio). A digest of the protocol: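 After VDR-bla cells are plated and left 4 h at 37C, DMSO-dissolved compounds and 3 nM (final) calcitriol agonist are added. Incubation continues 16 h at 37C; FRET beta-lactamase substrate then develops 2 h at room temperature.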

Assay [13] addresses Peroxisome proliferator-activated receptor gamma (Homo sapiens) (UniProt P37231). Put plainly: qHTS assay to identify small molecule agonists of the peroxisome proliferator-activated receptor gamma (PPARg) signaling pathway (AID 743094; active = well fitted activation curve with a large enough effect in the signal ratio in the repeat runs, not every such curve was filed as active; the % refers to the signal ratio). The method in brief: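 Following 5 h plating at 37C, PPARg-bla HEK293H cells receive compound or DMSO for 17 h; fluorescence intensity is recorded after LiveBLAzer B/G loading for 1 h at room temperature.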

The nature of assay [14]: qHTS assay for small molecule activators of the heat shock response signaling pathway (AID 743210; active = well fitted activation curve with a large enough effect in the signal ratio in the repeat runs, with a control signal flat, not every such curve was filed as active; the % refers to the signal ratio; note: potency is the fitted concentration of half-maximal effect;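 for activation: HeLa cells with beta-lactamase reporter driven by heat shock elements; series mostly up to about 63 µM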). A digest of the protocol:
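Reporter gene assay: HeLa cells stably bearing an HSE-bla construct, compound treatment 5 h at 37 C, LiveBLAzer substrate 2.5 h at RT, fluorescence intensity.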

In assay [15] the target is Peroxisome proliferator-activated receptor delta (Homo sapiens) (UniProt Q03181). Kind of assay: qHTS assay to identify small molecule agonists of the peroxisome proliferator-activated receptor delta (PPARd) signaling pathway (AID 743212; calls by dose curve). The method in brief:
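A PPARd-bla HEK293H line with beta-lactamase under an Upstream Activator Sequence is treated with compounds at 37 C. Substrate loading for 2 h at room temperature precedes the fluorescence measurement.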

The target is the same in assay [16]. Kind of assay: qHTS assay to identify small molecule antagonists of the peroxisome proliferator-activated receptor delta (PPARd) signaling pathway (AID 743215; active = well fitted inhibition curve with a large enough effect in the signal ratio in the repeat runs, not every such curve was filed as active; the % refers to the signal ratio;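 note: cells stimulated with agonist L165041 at 300 nM final during compound exposure; series mostly up to about 62 µM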). A digest of the protocol: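 With L165041 present at 300 nM final, compounds were incubated 17 h at 37 C on PPARd UAS-bla HEK293H cells. A FRET-based beta-lactamase substrate was then applied for 2 h at room temperature and fluorescence intensity recorded.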

The nature of assay [17]: qHTS assay to identify small molecule agonists of the farnesoid-X-receptor (FXR) signaling pathway - cell viability counter screen (AID 743218). Note: nearly all actives have a fitted effect of over 45% in size. A digest of the protocol:
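After 16 h at 37 C with test compounds, FXR-bla HEK 293T cells were given LiveBLAzer B/G substrate for 2 h at RT and then CellTiter-Glo; luminescence was taken after 30 min.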

The target of assay [18] is Peroxisome proliferator-activated receptor gamma (Homo sapiens) (UniProt P37231). Kind of assay: qHTS assay to identify small molecule antagonists of the peroxisome proliferator-activated receptor gamma (PPARg) signaling pathway (AID 743191; calls by dose curve; note: nearly all actives have a fitted effect of over 30% in size; note: potency is the fitted concentration of half-maximal effect). The method in brief:
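GeneBLAzer PPARg UAS-bla HEK293H cells carrying a UAS-driven beta-lactamase reporter were plated at 3000 cells/well, preincubated 5 h at 37C, then given compound for 17 h at 37C; LiveBLAzer B/G FRET substrate was read after 1 h at room temperature.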

Assay [19] deals with Bile acid receptor (Homo sapiens) (UniProt Q96RI1). Kind of assay: qHTS assay to identify small molecule agonists of the farnesoid-X-receptor (FXR) signaling pathway (AID 743220; active = well fitted activation curve with a large enough effect in the signal ratio in the repeat runs, not every such curve was filed as active; the % refers to the signal ratio). A digest of the protocol: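 Beta-lactamase reporter under UAS control in GeneBLAzer FXR HEK 293T cells (5000/well) measured with LiveBLAzer FRET substrate after 2 h at room temperature. Compound exposure lasted 16 h at 37C.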

The target is the same in assay [20]. Kind of assay: qHTS assay to identify small molecule antagonists of the farnesoid-X-receptor (FXR) signaling pathway (AID 743217; active = well fitted inhibition curve with a large enough effect in the signal ratio in the repeat runs, not every such curve was filed as active; the % refers to the signal ratio). A digest of the protocol:
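In this cell-based antagonist screen, inhibition of CDCA-driven (50 uM final) UAS-beta-lactamase expression in HEK 293T cells was measured by FRET fluorescence following 16 h compound exposure at 37 °C.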

Values joined by “and” are separate entries in the source; they are usually repeats but may differ in a detail not shown here. Equal entries are not always repeated. Inconclusive results are not listed. A structure can be active in one record and inactive in another. Active and inactive are the calls of the source. Unless noted, calls come from the whole dose curve; as a rule, active = well fitted curve in the direction sought with a large enough effect in the repeat runs; inconclusive = weak or mixed curves; inactive = no such curve, though single readings can be large; an effect the other way counts as inactive or inconclusive.

Peroxisome proliferator-activated receptor gamma (Homo sapiens), sequence (P37231 whole entry, looked up): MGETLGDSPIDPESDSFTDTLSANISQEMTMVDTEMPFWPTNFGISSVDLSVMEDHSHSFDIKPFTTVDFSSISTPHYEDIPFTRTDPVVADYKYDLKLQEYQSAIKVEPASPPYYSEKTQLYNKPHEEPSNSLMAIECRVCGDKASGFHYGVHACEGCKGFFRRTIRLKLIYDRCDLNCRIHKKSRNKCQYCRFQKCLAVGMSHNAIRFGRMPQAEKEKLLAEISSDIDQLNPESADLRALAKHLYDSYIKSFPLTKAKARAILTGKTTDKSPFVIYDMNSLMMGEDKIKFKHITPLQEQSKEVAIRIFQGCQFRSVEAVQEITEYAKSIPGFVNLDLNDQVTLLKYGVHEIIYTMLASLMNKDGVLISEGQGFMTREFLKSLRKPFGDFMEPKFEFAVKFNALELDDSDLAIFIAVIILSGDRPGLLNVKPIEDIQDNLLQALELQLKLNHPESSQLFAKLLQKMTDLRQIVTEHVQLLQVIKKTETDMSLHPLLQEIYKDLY
Vitamin D3 receptor (Homo sapiens), sequence (P11473 whole entry, looked up): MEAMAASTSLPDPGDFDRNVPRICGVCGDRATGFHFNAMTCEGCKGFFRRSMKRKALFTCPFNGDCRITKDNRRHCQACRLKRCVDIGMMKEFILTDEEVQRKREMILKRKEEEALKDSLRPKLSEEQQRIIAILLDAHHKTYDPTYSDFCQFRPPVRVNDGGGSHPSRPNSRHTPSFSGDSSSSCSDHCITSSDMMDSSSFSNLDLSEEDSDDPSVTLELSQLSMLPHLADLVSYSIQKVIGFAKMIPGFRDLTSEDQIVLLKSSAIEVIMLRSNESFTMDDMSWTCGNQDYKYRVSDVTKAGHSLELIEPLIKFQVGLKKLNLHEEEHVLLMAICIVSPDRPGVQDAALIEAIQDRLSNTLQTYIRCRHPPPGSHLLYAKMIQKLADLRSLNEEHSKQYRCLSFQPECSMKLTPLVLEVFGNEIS
Peroxisome proliferator-activated receptor delta (Homo sapiens), sequence (Q03181 whole entry, looked up): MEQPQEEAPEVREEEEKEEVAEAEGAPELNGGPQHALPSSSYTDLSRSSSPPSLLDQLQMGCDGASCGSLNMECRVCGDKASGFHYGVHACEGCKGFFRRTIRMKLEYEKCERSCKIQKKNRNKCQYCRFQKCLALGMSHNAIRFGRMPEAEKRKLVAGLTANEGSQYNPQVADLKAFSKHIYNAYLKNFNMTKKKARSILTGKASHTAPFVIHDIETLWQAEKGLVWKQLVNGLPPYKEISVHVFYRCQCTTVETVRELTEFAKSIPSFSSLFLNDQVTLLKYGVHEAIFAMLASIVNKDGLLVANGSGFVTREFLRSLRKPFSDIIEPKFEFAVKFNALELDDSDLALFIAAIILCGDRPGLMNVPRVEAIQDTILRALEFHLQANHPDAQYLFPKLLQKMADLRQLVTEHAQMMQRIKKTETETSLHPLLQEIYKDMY
Bile acid receptor (Homo sapiens), sequence (Q96RI1 whole entry, looked up): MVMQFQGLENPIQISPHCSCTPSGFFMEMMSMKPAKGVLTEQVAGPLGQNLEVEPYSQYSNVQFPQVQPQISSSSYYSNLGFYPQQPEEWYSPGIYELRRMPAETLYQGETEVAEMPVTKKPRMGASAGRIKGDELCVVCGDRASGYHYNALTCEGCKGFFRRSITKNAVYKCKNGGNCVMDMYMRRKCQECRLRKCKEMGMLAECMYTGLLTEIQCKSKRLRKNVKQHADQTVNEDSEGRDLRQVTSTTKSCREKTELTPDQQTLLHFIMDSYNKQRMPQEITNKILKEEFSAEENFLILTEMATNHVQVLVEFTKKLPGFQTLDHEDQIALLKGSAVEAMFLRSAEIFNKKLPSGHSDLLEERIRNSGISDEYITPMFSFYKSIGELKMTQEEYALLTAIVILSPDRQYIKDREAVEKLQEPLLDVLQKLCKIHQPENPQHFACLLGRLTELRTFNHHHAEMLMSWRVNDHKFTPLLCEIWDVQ
Aryl hydrocarbon receptor (Homo sapiens), sequence (P35869 whole entry, looked up): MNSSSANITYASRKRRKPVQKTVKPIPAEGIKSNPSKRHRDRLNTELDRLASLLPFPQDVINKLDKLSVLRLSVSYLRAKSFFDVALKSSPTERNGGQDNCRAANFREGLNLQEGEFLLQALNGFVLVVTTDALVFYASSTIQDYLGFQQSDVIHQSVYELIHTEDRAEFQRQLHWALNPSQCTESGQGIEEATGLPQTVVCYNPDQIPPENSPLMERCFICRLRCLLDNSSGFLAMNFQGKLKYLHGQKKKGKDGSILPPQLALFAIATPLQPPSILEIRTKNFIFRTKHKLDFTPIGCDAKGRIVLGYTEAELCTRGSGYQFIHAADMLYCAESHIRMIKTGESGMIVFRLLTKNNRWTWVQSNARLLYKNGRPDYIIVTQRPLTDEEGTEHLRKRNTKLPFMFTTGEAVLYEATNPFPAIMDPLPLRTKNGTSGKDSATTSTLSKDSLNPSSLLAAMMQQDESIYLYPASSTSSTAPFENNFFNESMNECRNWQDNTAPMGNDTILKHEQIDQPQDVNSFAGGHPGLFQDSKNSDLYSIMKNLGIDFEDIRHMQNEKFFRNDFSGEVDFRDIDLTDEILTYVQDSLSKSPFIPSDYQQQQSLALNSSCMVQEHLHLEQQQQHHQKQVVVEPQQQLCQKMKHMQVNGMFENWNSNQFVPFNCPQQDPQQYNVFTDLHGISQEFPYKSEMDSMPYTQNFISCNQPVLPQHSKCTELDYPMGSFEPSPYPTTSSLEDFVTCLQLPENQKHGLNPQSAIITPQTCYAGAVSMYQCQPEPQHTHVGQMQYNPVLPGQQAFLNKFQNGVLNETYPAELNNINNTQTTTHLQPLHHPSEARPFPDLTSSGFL

For `C=CC(=O)OCCOc1ccccc1`, the Potency result in assay [1], in assay [2], in assay [3], in assay [4], in assay [5] and in assay [6] was “inactive” throughout. Moreover, the Potency result in assay [8], in assay [9], in [10] and in assay [11] was “inactive” in each case. Also, the Potency in assay [7] is 19.5 µM (active). In addition, the result in [12] was inactive.

For `O=C(Nc1ccccc1)c1ccccc1O`, the Potency result in assay [1], in assay [3], in assay [13], in [6], in [7] and in assay [14] was “inactive” in each case. Also, the Potency result in assay [15], in [9], in [16], in assay [17] and in assay [10] was “inactive” in each case. Moreover, the Potency was 21.7 µM (active) in assay [2] and 24.3 µM (active) in [5].

In the case of `CC(=O)OC[C@H]1O[C@@H](n2ncc(=O)[nH]c2=O)[C@H](OC(C)=O)[C@@H]1OC(C)=O`, the Potency result in [1], in assay [2], in assay [3], in assay [4], in assay [5] and in assay [6] was “inactive” throughout. Moreover, the Potency entry in assay [7], in assay [14], in assay [15], in assay [9], in assay [19] and in assay [11] was “inactive” each time. For the same compound, the Potency in [18] is 841 nM (active).

On to `CCCCCCCCCCCCCCCCOS(=O)(=O)O`, for which the Potency entry in [1], in assay [2], in assay [3], in assay [13], in assay [7] and in assay [17] was “inactive” each time. For the same compound, the Potency result in assay [19], in assay [10] and in [11] was “inactive” in each case. In addition, in assay [12], the compound was called inactive.

`OCc1cc(C(O)CNCCCCCCOCCCCc2ccccc2)ccc1O` (stereo not drawn): the Potency was 11.9 µM (active) and 9.44 µM (active) in assay [1]; 26.6 µM (active) and inactive in [2]; 26.6 µM (active) and 13.3 µM (active) in [3]; 26.6 µM (active) in assay [8]. Moreover, the Potency result in [18], in assay [7], in assay [14], in assay [16], in assay [19] and in assay [10] was “inactive” in each case.

In the case of `O=C(O)C(S)C(S)C(=O)O` (stereo not drawn), the Potency result in assay [1], in assay [2], in [3], in assay [4], in [6] and in assay [7] was “inactive” throughout. For the same compound, the Potency result in assay [8], in assay [15], in [16], in assay [20], in assay [17] and in assay [19] was “inactive” throughout. For the same compound, the Potency result in assay [11] was “inactive”. In assay [12], the call was inactive.

`O=C(c1ccc(F)cc1)C1CCN(CCn2c(=S)[nH]c3ccccc3c2=O)CC1`: the Potency entry in [1], in assay [2], in [3], in assay [18], in [4] and in assay [6] was “inactive” in each case. For the same compound, in assay [17], the Potency entry was “inactive”. For the same compound, in assay [14], the Potency was 19.6 µM (active).

For `C/C=C/C=C/CO`, the Potency entry in [1], in assay [2], in assay [3], in [13], in [6] and in assay [7] was “inactive” each time. The Potency result in [14], in [8], in assay [15], in assay [16], in [20] and in assay [17] was “inactive” each time. For the same compound, the Potency result in assay [19], in [10] and in assay [11] was “inactive” throughout. For the same compound, the outcome in assay [12] was inactive.

Turning to `Cc1ncc(CO)c(C=O)c1O`, the Potency result in [1], in [2], in assay [3], in assay [13], in assay [4] and in assay [6] was “inactive” throughout. The Potency result in assay [7], in [8], in assay [16], in assay [10] and in [11] was “inactive” in each case. For the same compound, the call in assay [12] was inactive.
